Source: PubChem BioAssay
The sample as a whole holds a higher share of hits than the screen did.
Pf Dd2 growth = qHTS Primary assay for Inhibitors of Plasmodium falciparum Dd2 growth in vitro | P. falciparum Dd2 growth, SYBR Green, 72 h | Potency, µM (series often up to 28.9 µM), usual class: inhibitors | 120,000 tested, 4.3% active | AID 1347417, 2020; active means well fitted inhibition curve with a large enough effect; further: nearly all actives have a fitted effect of over 65% in size
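Infected erythrocytes (Dd2, 0.3% parasitemia, 2.5% hematocrit final) are added to compound in RPMI-1640/Albumax II medium, grown 72 h at 37C in low oxygen, then lysed with saponin/Triton-X containing SYBR Green and read by fluorescence.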
Large screens that a line does not name were inactive.

CC1CCC2(CC1)NC(=O)N(CC(=O)NCCc1ccc(Cl)cc1)C2=O (configuration not stated)	none
COc1ccccc1C(=O)Nc1c(C(=O)Nc2cc(Cl)ccc2C)sc2nc(C)cc(C)c12	none
COC(=O)c1sccc1NC(=O)N1CCCCCCNC(=O)CC1	none
CC1CCCN(Cc2c(O)ccc3c(=O)c(-c4ccc(Cl)cc4)c(C(F)(F)F)oc23)C1 (configuration not stated)	Pf Dd2 growth 0.71µM
CCn1ccc(C(=O)N2CCC(N3C[C@H](O)C[C@H]3C(=O)NCc3cccnc3)CC2)n1	none
O=C(c1ccc(OC(F)(F)F)cc1)N1CCC2(CC1)CC(O)CCO2 (configuration not stated)	none
CCNC(=O)CN1CCCC(CNC(=O)c2cccc(C(F)(F)F)c2)C1 (configuration not stated)	none
c1ccc(-c2cnc(Nc3cncnc3)c3c2CCO3)cc1	none
Cc1cnc(CCNC(=O)c2ccnn2C)n1C1CC1	none
O=C(Nc1ccc2ncnc(N3CCCCC3)c2c1)c1cc(F)ccc1F	none
O=C(c1ccc2c(c1)N(Cc1ccc(Cl)cc1)C(=O)c1ccccc1S2(=O)=O)N1CCN(Cc2ccccc2)CC1	none
CCc1ccccc1S(=O)(=O)Nc1cccn2nc(C(C)C)nc12	Pf Dd2 growth 8.9µM
Cc1cccc(NC(=O)c2c(NC(=O)c3ccco3)sc3c2CCC(C(C)(C)C)C3)c1 (configuration not stated)	Pf Dd2 growth 7.1µM
O=C(CC[C@H]1NC(=O)c2ccccc2NC1=O)NCCc1ccco1	none
CC(C(=O)NCc1ccc(F)cc1F)C1CCOCC1 (configuration not stated)	none
CCc1ccc(NC(=O)c2ccc(NS(=O)(=O)c3c(C)noc3C)cc2)cc1	none
Cc1cccc(-c2ccccc2CN)c1	Pf Dd2 growth 10µM
O=C(CCc1nc(-c2ccccc2)no1)NC1CCCN(CCCc2ccccc2)C1 (configuration not stated)	Pf Dd2 growth 7.1µM
CC(C)CCN(C)Cc1ccccc1C(F)(F)F	none
Cc1cnc(C2CCN(C(=O)NC(C)C)C2)n1C(C)C (configuration not stated)	none
CCOC(=O)N1CCc2c(sc3c2c(=O)n(-c2ccc(CC)cc2)c(=O)n3Cc2cccc(Cl)c2)C1	none
COc1ccc(OC)c(CCNC(=O)c2cnn(-c3ccc(C)cc3C)c2C2CCN(C(=O)OC(C)(C)C)CC2)c1	none
CC(C)(C)C1CCc2c(sc(NC(=O)c3ccco3)c2C(=O)Nc2ccccc2Cl)C1 (configuration not stated)	none
COc1ccc(-c2ccc(CN)cc2)cc1	none
C[C@H]1[C@@H]2[C@@H](O)C([C@H](C)C(=O)NCc3cccnc3)CC[C@@]2(C)CC[C@@H]1NC(=O)c1ccc(C#N)cc1 (some centres not stated)	none
CCCNC(=O)Cn1c(=O)cc(C)c2c(C)nn(-c3cccc(F)c3)c21	none
Cc1ccc(CNS(=O)(=O)c2c(C(=O)N3CCC(C)CC3)c(C)n(C)c2C)cc1	none
CC(C)C1CN(C(=O)OC(C)(C)C)C(C)CN1 (configuration not stated)	none
O=C(NC(=O)c1ccc(F)cc1)Nc1ccc(-c2cc(C(F)(F)F)nn2-c2ccccc2)cc1	none
CCNC(=O)N1CC(Oc2cccc(-c3nc(-c4ccccc4)no3)c2)C1	Pf Dd2 growth 1.26µM
O=C(c1n[nH]c2ccccc12)N1CCC(OCCOc2ccccc2)CC1	none
COC(=O)c1ccc(Cl)cc1NC(=O)N1CC(C)Oc2ccccc21 (configuration not stated)	none
COc1ccc(NC(=O)NC[C@H]2Cn3cc(-c4ccc(C)cc4)nc3CO2)cc1	Pf Dd2 growth 2.5µM
Cc1cccc(Cn2cc(/C=C(/C#N)C(=O)Nc3cccc(Cl)c3)c3ccccc32)c1	Pf Dd2 growth 3.5µM
COCCNC(=O)c1ccc(-n2c(-c3ccccc3)cc3c2CCC(C)C3)cc1 (configuration not stated)	none
O=C(Nc1sc2c(c1C(=O)Nc1ccccc1Cl)CCCC2)c1ccccc1F	none
Cc1cccc(CN2C(=O)c3ccccc3S(=O)(=O)c3ccc(C(=O)OCC4CCCO4)cc32)c1 (configuration not stated)	none
CCCc1nnc(NC(=O)CSc2nnc3c4ccccc4n(CC)c3n2)s1	none
COc1nccnc1NC1CCN(C(=O)NCc2ccc(F)cc2)CC1	none
O=C(CCc1cc2ccccc2[nH]c1=O)NCCN1CCc2ccccc2C1	Pf Dd2 growth 3.2µM
COc1ccc(C(=O)N2CCCC3(C2)C(=NC2CCCC2)NC(=O)N3c2cccc(OC)c2)cc1 (configuration not stated)	none
CCOc1ccc(NC(=O)CCS(=O)(=O)c2cc3c4c(c2)CCN4C(=O)CC3)cc1	none
COc1ccc(-c2noc(CN3CCN(c4cccc(Cl)c4)CC3)n2)cc1	none
Cc1c(C(=O)OCC2CCCCC2)[nH]c2c1C(=O)CC(c1ccc(Cl)cc1)C2 (configuration not stated)	none
